Screening results from PubChem BioAssay.
Sampled rows, rich in hits. Any-hit rate of the full collection: about 19%.
HT1080 IDH1KD tx: HT-1080 IDH1 knockdown cell toxicity (counter line); HT-1080 IDH1 knockdown viability, ATP luminescence, 48 h; Potency, µM (highest dose often 46.1 µM), actives largely listed as cytotoxic; actives 2% (n = 360,000)
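Using the IDH1-knockdown HT-1080 line run in the same batch and compound series as the NT line, viability after 48 h at 37 °C was determined by CellTiter-Glo luminescence and expressed as % activity.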
uPA surface inh: inhibitors of cell surface uPA generation | cell surface uPA generation assay, qHTS | Potency, µM (titrated, usually from 38.3 µM), actives largely listed as inhibitors | actives 0.31% (n = 330,000) | AID 540303; active = well fitted inhibition curve with a large enough effect; inconclusive = small, poorly fitted or top-dose-only effect; inactive = no such curve, though single readings can be large or run the other way; tested in mouse RAW 264.7 cells; also: nearly all actives have a fitted effect of over 55% in size
DT40 TDP1 no CPT: qHTS for Inhibitors of human tyrosyl-DNA phosphodiesterase 1 (TDP1): qHTS in cells in absence of CPT | DT40 Tdp1-/- hTDP1 cells, no CPT, ATP luminescence, 48 h | actives 15% (n = 420,000) | Potency, µM (doses to about 46.2 µM), usual class: inhibitors; also: nearly all actives have a fitted effect of over 55% in size
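No-CPT arm: Tdp1-/-;hTDP1 DT40 cells (400/well) plus compounds, incubated ≥48 hr at 37 °C. Readout CellTiter-Glo luminescence.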
IL-1B inflam inh: blocks inflammasome-driven IL-1 beta release; THP-1 LPS/ATP IL-1B secretion, AlphaLISA, 16 h; active compounds read low; activity change, % at 57.5 µM; actives 4.7% (n = 360,000); AID 743279; in the data active = activity change below about -50%; inconclusive = mostly about -30% to -49%
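THP-1 cells pretreated 1 hr with compounds (up to 57.5 uM final), then stimulated with LPS (250 ng/mL final) plus ATP (1.25 mM final); secreted IL-1B measured by AlphaLISA after 16 hr, decreased signal indicating inhibition.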
HT1080-NT tox: kills 2HG-producing HT-1080-NT fibrosarcoma cells | HT-1080-NT fibrosarcoma viability, CellTiter-Glo ATP luminescence, 48 h | Potency, µM (titrated, usually from 46.1 µM), most hits filed as cytotoxic | actives 1.6% (n = 360,000) | AID 686970;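 also: NT is the 2HG producing partner of a matched IDH1 knockdown line; nearly all actives have a fitted effect of over 55% in size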
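Read-out is CellTiter-Glo luminescence after 10 minutes at room temperature, following 48 hours' compound treatment of HT-1080-NT cells (750 cells/well, RPMI, 5% FBS, 37 degrees C).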
TDP1 cell CPT: growth inhibition of DT40 Tdp1-/-;hTDP1 cells with camptothecin (screen for TDP1 inhibitors); chicken DT40 Tdp1-/-;hTDP1 cells + 20 nM CPT, ATP luminescence, 48 h; Potency, µM (series often up to 46.2 µM), actives largely listed as inhibitors; actives 12% (n = 420,000); AID 686979; also: nearly all actives have a fitted effect of over 55% in size
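Cell growth measured by CellTiter-Glo luminescence after a minimum 48 h, 37 C compound exposure with 20 nM CPT in Tdp1-knockout DT40 cells stably expressing hTDP1, seeded 400/well; qHTS titration format.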
Hits are given with their value; . = inactive; ? = inconclusive; / = not tested or not shown. Unless noted, calls follow the shape of the dose curve; as a rule, active = well fitted curve in the direction sought with a large enough effect; inconclusive = small, poorly fitted or top-dose-only effect, or another doubt; inactive = no such curve, though single readings can be large; an effect the other way counts as inactive or inconclusive.

SMILES	HT1080 IDH1KD tx	uPA surface inh	DT40 TDP1 no CPT	IL-1B inflam inh	HT1080-NT tox	TDP1 cell CPT
CC(C)Oc1ccccc1C1C=C(C(=O)O)Nc2ncnn21 (centres undefined)	/	/	.	/	/	.
C[n+]1c(-c2ccccc2)cc2c(=Cc3ccc([N+](=O)[O-])cc3)c3ccccc3n21	?	.	4.1µM	-98	?	1.8µM
CCC(c1nnnn1-c1ccc2c(c1)OCCO2)N1CCN(c2ccc(C(F)(F)F)cc2[N+](=O)[O-])CC1 (centres undefined)	.	/	23µM	.	.	15µM
Cc1ccc2nc(/C(C#N)=C/c3ccc(O)c(O)c3)[nH]c2c1	?	.	18µM	.	.	18µM
O=C(c1ccc(Cl)c(S(=O)(=O)N2CCCC2)c1)N1CCN(c2ccc(F)cc2)CC1	.	.	13µM	.	.	?
CN(CCO)c1ccc(-c2nn(C)c(=O)c3ccccc23)cc1[N+](=O)[O-]	.	.	8.2µM	.	.	?
COc1ccc(C(=O)c2c(N)c(C(=O)Nc3cccc(OC)c3)c3ccccn23)cc1	/	/	.	/	/	?
Cc1ccc(C2=C(O)C(=O)C(c3ccc(C)cc3)=C(O)C2=O)cc1	.	.	12µM	.	.	?
O=C(CSC1CS(=O)(=O)c2cc([N+](=O)[O-])ccc21)NNC(=O)c1ccccc1 (centres undefined)	?	.	21µM	.	.	13µM
CCOc1ccccc1Nc1nnc(-c2cc3cc(Cl)ccc3oc2=O)s1	/	/	2.3µM	/	/	2.3µM
Cc1ccc(-c2noc(-c3ccc(NCc4cccnc4)c([N+](=O)[O-])c3)n2)cc1	/	/	5.17µM	/	/	?
COc1ccccc1-c1ccc([C@@H]2C[C@H]3[C@@H](CN2)CON3C)cc1	.	/	.	.	.	.
CCOC(=O)c1ccccc1NC(=O)CSc1ccc(-c2sc(C)nc2C)nn1	/	/	12µM	/	/	15µM
COc1ccccc1NC(=O)Cc1nnc(SCC(=O)Nc2nccs2)n1C	.	.	.	.	.	.
O=C(NCC1CCCO1)c1cccc(S(=O)(=O)NCc2ccccc2)c1 (centres undefined)	.	.	.	.	.	.
O=C(NCC(c1ccco1)N1CCc2ccccc2C1)c1ccc(Cl)c([N+](=O)[O-])c1 (centres undefined)	.	.	?	-82.6	.	?
Cc1cn([C@H]2C[C@H](O)[C@@H](CCC(=O)NCCc3cccs3)O2)c(=O)[nH]c1=O	.	/	.	.	.	.
O=S1(=O)N=C(N(CCO)/N=C/c2ccccc2)c2ccccc21	.	.	?	?	.	.
Cc1ccc(S(=O)(=O)c2nc(-c3ccccc3)oc2N2CCC(C(N)=O)CC2)cc1	.	.	.	.	.	.
CC(=O)c1cccc(-c2ccnc3c2CC(C(=O)NCC2CCOCC2)O3)c1 (centres undefined)	?	/	2.9µM	.	?	3.7µM
CCn1c(=O)n(CC)c2cc(N3CCCC3)c(NC(=O)c3cccc(Cl)c3)cc21	?	.	9.2µM	.	.	15µM
Cc1cc(=O)[nH]c2sc(C(=O)N3c4ccccc4CC3C)c(N)c12 (centres undefined)	.	.	.	-59.8	?	?
Cc1ccc(-n2nc3c(=O)n(C(C)C(=O)NCc4ccc(OC(C)C)cc4)nc(C)c3c2C)cc1 (centres undefined)	/	/	13µM	/	/	16µM
Cc1ccccc1-c1nc(CS(=O)CC(=O)NCCc2ccc(Cl)cc2)c(C)o1 (centres undefined)	.	.	?	.	.	16µM
Cc1nnsc1S(=O)c1ccc(Cl)cc1 (centres undefined)	.	?	?	.	.	?
SMILES	HT1080 IDH1KD tx	uPA surface inh	DT40 TDP1 no CPT	IL-1B inflam inh	HT1080-NT tox	TDP1 cell CPT
OC(CSc1c(Cl)cccc1Cl)CN1CCN(c2ccc(F)cc2)CC1 (centres undefined)	.	/	?	.	.	?
Cc1c(C(=O)NCc2ccccc2C(F)(F)F)sc(=O)n1Cc1ccc(F)cc1	.	/	?	.	.	21µM
Cc1nn(C)cc1CN(C)C(=O)CCc1nnc(CCC2CCCCC2)o1	.	.	.	.	.	.
O=S(=O)(NC1CCCCC1)c1cccc(-c2nnc(-c3ccccc3)o2)c1	.	.	15µM	?	.	?
C=CCN=C1N[C@@H](c2ccccc2)C(C(=O)OC)=C(C)N1CC	.	.	.	.	.	?
CCOc1ccc(CCNC(=O)c2c(C)oc3ncnc(N4CCOCC4)c23)cc1	/	/	.	/	/	?
CCc1nc2ccc(C(=O)N(C)CCN(C)C)cn2c1N(C)CCC(C)C	.	/	?	.	.	.
N[C@@H](Cn1ccc(=O)n(Cc2ccccc2C(=O)O)c1=O)C(=O)O	/	/	.	/	/	.
O=S(=O)(Cc1ccccc1)c1ccccc1-c1nnc(-c2ccccc2)o1	.	.	16µM	.	.	16µM
CCOc1ccc(NS(=O)(=O)c2ccc(NC(=O)[C@@H]3CCCC[C@@H]3C(=O)O)cc2)cc1	.	.	.	.	.	.
